From PubChem
This is a sample that favours compounds with a hit; in the whole collection about 2.4% have one here.
D2 PAM-1: positive allosteric modulators of human D2 dopamine receptor | P14416 | HEK293 T-REx D2, calcium flux, EC20 dopamine potentiation | potentiation, % at 10 µM | 340,000 compounds, 0.34% hits | AID 485347;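 active means potentiation over 3 SD above the plate norm, cut at about 30% in these data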; further: 0% is about no effect
Target sequence (P14416 whole entry, looked up): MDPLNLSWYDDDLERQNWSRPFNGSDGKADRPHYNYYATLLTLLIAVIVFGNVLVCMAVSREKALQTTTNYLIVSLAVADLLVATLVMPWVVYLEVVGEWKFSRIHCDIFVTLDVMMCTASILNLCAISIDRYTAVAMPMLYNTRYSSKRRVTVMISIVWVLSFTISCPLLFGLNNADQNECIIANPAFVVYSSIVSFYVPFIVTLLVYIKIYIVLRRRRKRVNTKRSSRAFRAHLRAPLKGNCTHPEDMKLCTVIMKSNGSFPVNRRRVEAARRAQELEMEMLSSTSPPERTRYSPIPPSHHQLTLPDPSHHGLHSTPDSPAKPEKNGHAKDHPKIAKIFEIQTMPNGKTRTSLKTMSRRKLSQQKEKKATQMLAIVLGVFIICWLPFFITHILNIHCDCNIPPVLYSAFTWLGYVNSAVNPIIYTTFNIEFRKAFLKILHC
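Potentiation of an EC20 dopamine calcium response is measured in a force-coupled, tetracycline-inducible Hek293 Trex D2 line. Compound-only kinetic reads over 180 s flag agonists before dopamine addition.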
D2 PAM-2: positive allosteric modulators of human D2 dopamine receptor; P14416; DiscoveRx D2 beta-arrestin cells, luminescence, 90 min; 100% = 57 uM dopamine signal; potentiation, % (concentration not given with the values); 360,000 compounds, 0.23% hits; in the data active means potentiation above about 50%; inconclusive means mostly about 30% to 49%
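PathHunter D2 cells, attached overnight at 37 deg C, received compound in DMSO plus dopamine at EC20 (50 nM final) for 90 min at 37 deg C. Beta-arrestin recruitment was read as luminescence after 1 h with detection reagent at ambient temperature.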
D2 ag-1: D2 dopamine receptor (human) agonism; 340,000 compounds, 0.53% hits; P14416; AID 485358; activation, % at 2 µM; HEK293 T-REx D2 cells, calcium flux agonist mode;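 active means activation over 3 SD above normal in the single-dose calcium agonist read, cut at about 30% in these data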; further: 0% is about no effect
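Agonism scored from kinetic calcium signal (1 read/sec, 180 s) following compound pin transfer, after a 10 s baseline. Cells: HEK293 Trex line expressing inducible D2 receptor coupled to calcium, dye-loaded after overnight culture at 30 C.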
D2 antagonist: D2 dopamine receptor (human) antagonism; P14416; HEK293 TREx D2 cells, calcium flux, dopamine EC80; inhibition, % at 10 µM; 340,000 compounds, 2% hits; in the data active means inhibition above about 30%; inactive means below that, where a call was filed; further: 0% is about no effect
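Calcium flux kinetic readout in an inducible HEK293 TREx D2 line plated overnight at 30 C. After 180 s compound exposure, an EC80 dopamine challenge follows with another 180 s kinetic read to detect antagonism.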
D2 ag-2: activates the human D2 dopamine receptor | P14416 | DiscoveRx PathHunter D2 beta-arrestin, luminescence, 90 min; 100% = 57 uM dopamine signal | activation, % (test concentration not listed) | 360,000 compounds, 0.084% hits | AID 624465; in the data active means activation above about 40%; inconclusive means between about 15% and that limit
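DiscoveRx PathHunter D2 beta-arrestin cells (2,100/well) attached overnight, then compound-stimulated 90 min at 37 C in HBSS/10 mM HEPES/0.1% Tween-20 buffer; beta-galactosidase complementation read by luminescence after 1 h at ambient temperature. Dopamine 57 uM final (EC100) as control.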
* hit, by the source's call; ? = inconclusive; / = not tested or not shown.

SMILES | D2 PAM-1 | D2 PAM-2 | D2 ag-1 | D2 antagonist | D2 ag-2
COCC1CCN(C(=O)c2ccc3oc(CCCc4ccccc4)nc3c2)C1 (centres undefined) | 44* | 14 | 1 | 4 | -2
CCOC(=O)c1ccc2c(c1)N(Cc1cccc([N+](=O)[O-])c1)C(=O)c1ccccc1S2 | 9 | / | 0 | / | /
CCN1CCc2nc(SCC(=O)Nc3ccc(OC)cc3)c(C#N)cc2C1 | -23 | -20 | 0 | 36* | -2
CCC(C(=O)NCCc1ccccc1)n1nc(C)c2sc3ccccc3c2c1=O (centres undefined) | 0 | / | 0 | / | /
O=C(O)c1ccc2nc(-c3cc4cccc(O)c4oc3=O)[nH]c2c1 | 4 | / | 0 | / | /
CN(C1CCCCC1)S(=O)(=O)c1cccc2nsnc12 | -6 | -4 | -1 | 32* | -4
O=C(COC(=O)/C=C/c1ccccc1)Nc1ccccc1Br | -7 | -4 | -1 | 40* | -3
CSCC[C@H](NS(=O)(=O)c1ccc(C)cc1)C(=O)N1CCC(C(=O)N[C@H](C(=O)O)c2ccccc2)CC1 | 4 | -4 | 0 | 24 | -3
O=C(Nc1cccc(CNCCc2c[nH]c3ccccc23)c1)c1ccccc1Cl | -34 | -24 | 22 | 72* | -4
CCOC(=O)c1c(C)cccc1OCC(N)=O | 64* | -18 | -1 | -2 | 0
CCCNC(=O)Cn1nc(C)c2c(C)n(-c3ccccc3)nc2c1=O | 14 | / | -1 | / | /
COc1ccccc1N1CCN(C/C(C)=C/c2ccccc2)CC1 | -23 | -18 | 0 | 74* | -2
Cc1sc2ncnc(NCC3(N4CCOCC4)CCCCC3)c2c1C | 30* | -3 | 1 | 2 | -2
CCc1ccc(OCC(=O)N/N=C(\C)c2ccc(O)cc2O)cc1 | -13 | -7 | 0 | 45* | -4
Cc1ccc(NC(=O)N2CCN(C/C=C/c3ccccc3)CC2)cc1 | 0 | -3 | 1 | -9 | -2
C/C(CC(=O)N1CCN(C=O)CC1)=N\NC(=O)c1ccc([N+](=O)[O-])cc1 | 3 | -2 | 0 | 3 | 6
O=C(CCc1nc(-c2ccccc2)no1)NCc1ccco1 | 13 | -2 | 0 | 9 | -2
CCOC(=O)C1(C)CCN1C(=O)c1cccc(Cl)c1 (centres undefined) | / | 4 | / | / | 42*
O=C(NC1CCN(Cc2cccc([N+](=O)[O-])c2)CC1)c1ccccc1 | -26 | -15 | -2 | 74* | 4
CCN(CC(=O)Nc1cc(S(=O)(=O)N2CCCCC2)ccc1C)Cc1ccccc1 | -14 | -15 | -1 | -24 | -5
CCCN(CCC)C(=O)Cn1c(=O)n(-c2ccccc2)c(=O)c2c3c(sc21)CCCC3 | -1 | / | 0 | / | /
O=C(N/N=C/c1cccc2ccccc12)c1cccnc1 | 0 | -18 | 0 | 37* | -3
N/C(=N\OC(=O)c1cccc(F)c1)c1ccccc1 | 5 | 57* | 0 | -2 | ?
Cn1c(=O)n(CC(=O)NCC2CCCO2)c(=O)c2c3c(sc21)CCCC3 (centres undefined) | -4 | 4 | 0 | -7 | -4
C=CCn1c(SCC(=O)Nc2cc(C)on2)nc2sc(C)c(C)c2c1=O | / | 0 | / | / | 2
SMILES | D2 PAM-1 | D2 PAM-2 | D2 ag-1 | D2 antagonist | D2 ag-2
CCNC(=O)CC1C(=O)N(c2ccc(F)cc2)C(=O)N1Cc1ccc(OC)c(OC)c1 (centres undefined) | 20 | / | -1 | / | /
C(#CC1CCCCC1)c1ccc2c(c1)COc1c3ccccc3nn1-2 | 34* | 5 | 0 | 2 | 1
CCCC(C(=O)NC1CCCC1)N(CC1CCCO1)C(=O)CNS(=O)(=O)c1ccc(F)cc1 (centres undefined) | -4 | -1 | 0 | 32* | -4
COc1cc(OC)cc(C(=O)NC(=S)N(Cc2ccccc2)C(C)C)c1 | 8 | -14 | 0 | 3 | -5
CC(=O)NC1CC2CCC(C1)N2Cc1ccc(C)cc1 (centres undefined) | -20 | -41 | 1 | 51* | 2
CN(C)c1ccc(CN(Cc2ccco2)C(=O)COc2ccc(F)cc2)cc1 | / | / | -1 | / | /
Cc1nc(Cl)sc1C(=O)Nc1ccccc1Cl | 6 | 53* | -1 | -8 | 2
Cc1ccc2cc(C#N)c(SCC(=O)NCC3CCCO3)nc2c1 (centres undefined) | 0 | -33 | -1 | 6 | -4
Cc1cc2ccccc2n2c(SCC(=O)Nc3cccc(C(F)(F)F)c3)nnc12 | -8 | / | 1 | / | /
CCOc1ccc(N2CC(O)(c3ccc(F)cc3)[N+]3=C2CCCC3)cc1 (centres undefined) | -26 | -14 | 2 | 30* | -2
Cc1ccc(CNC(=O)CN(C2CCCCC2)S(C)(=O)=O)cc1 | -6 | -7 | 0 | 3 | -4
O=C(CSc1n[nH]c(=O)[nH]c1=O)c1ccc(Cl)cc1Cl | 16 | -2 | 0 | 5 | -1
OC(CNCC#Cc1ccccc1)c1ccccc1 (centres undefined) | -5 | -11 | 20 | 39* | 1
Cc1ccn2c(NC3CCCC3)c(-c3ccncc3)nc2c1 | 30* | 9 | -1 | -15 | -2
Cc1ccc(S(=O)(=O)NCC(=O)OC(C)C(=O)c2ccccc2)cc1 (centres undefined) | -2 | -17 | 0 | 31* | -6
CC(=O)Nc1ccc(NC(=O)CN2CCN(c3cccc(C(F)(F)F)c3)CC2)cc1 | -15 | -39 | 7 | 2 | 1
CCN(CCNC(=O)c1ccc(CSc2nc3ccncc3[nH]2)cc1)c1ccccc1 | / | -6 | / | / | 0
C=CCn1c(=O)[nH]c2nc3cc(N=CN(C)C)c(C)cc3nc2c1=O | 4 | -11 | 30* | -6 | -4
CCN(CC)C(=O)c1cccc(-c2csc(C(O)c3cccc(Cl)c3)n2)c1 (centres undefined) | / | 1 | / | / | 11
CC(C)Cn1c(=O)c2ccccc2n2c(CCC(=O)Nc3cccc(Cl)c3)nnc12 | 10 | / | 0 | / | /
Cc1ccnc(SC2CC(=O)N(c3ccc(F)cc3)C2=O)n1 (centres undefined) | 6 | -2 | 0 | 27 | -2
O=C(NCc1cccnc1)c1ccc(-c2cc(Cl)ccc2Cl)o1 | -20 | -6 | -1 | 50* | -6
Cc1ccc(Nc2nnc(C)c(=O)[nH]2)cc1 | -4 | -5 | -3 | 43* | 4
O=C(CSc1nnc(-c2ccccc2)o1)c1cccc([N+](=O)[O-])c1 | -4 | / | 0 | / | /
Cc1cc(C(=O)CSc2nnc(N)s2)c(C)n1CCc1ccc(Cl)cc1 | 5 | 11 | 0 | -20 | -1
CCOc1cc(CN2CCCCCC2)ccc1OC | -12 | -5 | 0 | 7 | -7
COc1ccc(C2CC(c3cc(Br)ccc3F)n3nnnc3N2)cc1 (centres undefined) | 34* | 19 | 0 | 12 | 0
CC1CC(C)(C)NC(=S)N1CC(=O)N1CCN(Cc2ccccc2)CC1 (centres undefined) | 0 | -2 | 0 | -6 | 0
